In PubChem BioAssay (NCI) one finds growth data, which are given here for 40 molecules.

About 83,000 compounds went through this panel and 20% of them were active in at least one assay; those are over-represented in the sample as a whole.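 Method: cells in 96-well plates; compound added at one concentration; 48 h incubation; percent growth measured; values under 10 scored active.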 Active and inactive are the calls of the source.

The experiment deals with HL-60(TB) leukemia. Put plainly: NCI-60 one-dose screen, 48 h (100 = growth as untreated, 0 = no growth, -100 = all killed). Conditions: 10 µM unless noted.
As for `Cn1cc(-c2ccc3ncc(-c4ccc(CC(=O)Nc5cc(C(C)(C)C)no5)cc4)nc3c2)cn1`, the growth is 40.4% (inactive).

With `COc1ccccc1CNCCCN1C(=O)c2ccc3c4c(ccc(c24)C1=O)C(=O)N(CCCNCCCCN)C3=O`, the growth was -42% (active).

Take `CCOC(=O)C1=C(Nc2ccc(Br)cc2)C(=O)N(CC)C1`: the growth was 104% (inactive).

As to `CCOC(=O)Nc1ccc2c(c1)/C(=N\NC(=S)NC)c1ccccc1-2`, the growth was 103% (inactive).

For `COc1cc2nccc(Oc3ccc(NC(=O)C4(C(=O)Nc5ccc(F)cc5)CC4)cc3)c2cc1Oc1ccc(N)cn1`, the growth is 22.9% (inactive).

As for `Nc1ccc(N=Nc2ccccc2)c2cc(S(=O)(=O)O)ccc12`, the growth is 103% (inactive).

For `CC(C)[C@@H]1CC[C@]2(C(=O)NCCCCN=C(N)N)CC[C@]3(C)[C@H](CC[C@@H]4[C@@]5(C)CCC(=O)C(C)(C)[C@@H]5CC[C@]43C)[C@@H]12`, the growth is 13.5% (inactive).

Consider `CCOC(=O)C1=C(C)n2nc(CC#N)c(C#N)c2NC1c1ccc(CC)cc1` (stereo not given), for which the growth is 115% (inactive).

For the molecule `S=C(Sc1ccc(Cl)cc1)Sc1ccc(Cl)cc1`, the growth is -63.7% (active).

With `c1ccc(Nc2nc(Nc3ccccc3)nc(Nc3ccccc3)n2)cc1`, the growth was 63.8% (inactive).

Regarding `Cn1cc(-c2csc(-c3cn(CCN)c4ccc(Br)cc34)n2)c2cccnc21`, the growth was 41% (inactive).

Turning to `O=c1oc2ccc(F)cc2c(=O)n1-c1ccc(I)cc1F`, the growth was -42.8% (active).

In the case of `CN1C(=O)C(C(=O)/C=C/c2ccccc2C(=O)O)C(=O)N(C)C1=O`, the growth was 97.4% (inactive).

In the case of `CCCCCCCCCCCCCCCC[N+]1(C)CCOCC1`, the growth is -59.5% (active).

As for `c1ccc(-c2nc3sc(C(c4ccccc4)c4ccccc4)nn3c2-c2ccccc2)cc1`, the growth was 112% (inactive).

For `COc1ccc(-c2nsc3c2NC(=O)CC3c2cccc(F)c2)cc1` (stereo not given), the growth was 39.2% (inactive).

As to `COc1cc(CN)ccc1O`, the growth is 73.9% (inactive).

Take `CCCCCC(=O)O[C@]1(C(C)=O)CCC2C3CCC4=CC(=O)CC[C@]4(C)C3CC[C@@]21C` (stereo not given in full): the growth was -43.2% (active).

On to `Cc1ccc(-c2nc3ccccc3c(=O)n2/N=C/c2cccc3ccccc23)cc1`, for which the growth was 85.1% (inactive).

Consider `Cc1n(Cc2ccc3ccccc3c2)c2ccccc2[n+]1Cc1ccc2ccccc2c1`, for which the growth is -60.3% (active).

With `C(=C1c2ccccc2-c2ccccc21)c1ccccn1`, the growth is 52.3% (inactive).

With `COc1cc(/C=C2\C(=O)N(CCOc3cc(O)c4c(=O)cc(-c5ccccc5)oc4c3)c3ccccc32)cc(OC)c1O`, the growth was -9.06% (active).

As for `O=C(Nc1ccncc1)C(=O)c1cn(S(=O)(=O)c2ccc(F)cc2)c2ccccc12`, the growth is 0.498% (active).

Turning to `C=C1CCC2C3(C)COC(c4ccccc4)OC3CCC2(C)C1C/C=C1/C(=O)OCC1OC(C)=O` (stereo not given), the growth is 56% (inactive).

Consider `COc1ccc(/C=C2/SC(=O)N(CC(=O)N3CCN(c4cc5c(cc4F)c(=O)c(C(=O)O)cn5C4CC4)CC3)C2=O)cc1`, for which the growth was 105% (inactive).

As for `N#Cc1ccc(OC(=O)Nc2ccc(Cl)c(Cl)c2)cc1`, the growth is 64.2% (inactive).

Consider `O=C(Oc1ccccc1)c1cc(O)c(O)c(O)c1`, for which the growth is -5.58% (active).

Turning to `COc1cc(Cn2ncc3ccc(NC(=O)c4cc5ccccc5oc4=N)cc32)cc(OC)c1OC`, the growth was 64.8% (inactive).

As for `COc1cc(CNC(=O)CCCC/C=C/C(C)C)ccc1O`, the growth is 91.1% (inactive).

For the molecule `CN(C)c1ccc(N)c2ccccc12`, the growth is 43.5% (inactive).

For `Nc1ccc2c(c1)Cc1cc(Cl)c(Cl)cc1-2`, the growth is 53.4% (inactive).

For the molecule `COc1nc(OC)nc(-c2cc(-c3cc(OC)c(OC)c(OC)c3)no2)n1`, the growth was 95.2% (inactive).

As to `Clc1ccc(C2CC(c3cccc(Nc4ccncc4)c3)=NN2c2cc(Cl)cc(Cl)c2)cc1` (stereo not given), the growth was 24.8% (inactive).

Take `O=C1CC(c2nc3ccccc3[nH]2)CN1C1CCCCC1` (stereo not given): the growth was 101% (inactive).

Consider `Cc1cc(Cl)cc(Cc2cc(Cl)cc(C)c2O)c1O`, for which the growth is -27.9% (active).

Regarding `CC(C)(C)c1ccc(C(=O)Nc2sc3c(c2C(N)=O)CCC(=O)C3)cc1`, the growth is 3% (active).

Take `S=c1c2ncccc2c(-c2ccccn2)nn1Cc1ccccn1`: the growth is 71.6% (inactive).

Regarding `COc1c(-c2cc(-c3ccc(C)o3)[nH]c(=O)n2)c(O)cc2occc12`, the growth was 38.2% (inactive).

For the molecule `O=C(N/N=C/c1cc([N+](=O)[O-])ccc1O)c1cccc2ccccc12`, the growth was -14% (active).

Take `Cc1ccc(C)c2c(C)c(C(=O)Nc3cccc(-n4cccn4)c3)oc12`: the growth is 87.9% [50 µM] (inactive).
